Assay outcomes (PubChem BioAssay)
Pf gamet viab: kills late stage P. falciparum gametocytes | P. falciparum stage V gametocytes, ATP luminescence, 24 h | inhibition, % at 10.9 µM | 0.065% of 150,000 active;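 active = inhibition above the mean plus 3 SD of compounds within the control limits, set per campaign, cut at about 38% in these data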
Mcl1 Noxa PPI: disrupts binding of human Mcl-1 to Noxa peptide | inhibition, % at 21.7 µM | 1.5% of 220,000 active | AID 1022 | TR-FRET Mcl-1/Noxa peptide binding, 2 h;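 active = compounds that cut the protein-peptide binding signal by more than 50% relative to plate controls in a single-dose test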;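 also: His-tagged Mcl-1 with rhodamine Noxa BH3 peptide and terbium anti-His antibody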
Target sequence (Q07820 whole entry, looked up): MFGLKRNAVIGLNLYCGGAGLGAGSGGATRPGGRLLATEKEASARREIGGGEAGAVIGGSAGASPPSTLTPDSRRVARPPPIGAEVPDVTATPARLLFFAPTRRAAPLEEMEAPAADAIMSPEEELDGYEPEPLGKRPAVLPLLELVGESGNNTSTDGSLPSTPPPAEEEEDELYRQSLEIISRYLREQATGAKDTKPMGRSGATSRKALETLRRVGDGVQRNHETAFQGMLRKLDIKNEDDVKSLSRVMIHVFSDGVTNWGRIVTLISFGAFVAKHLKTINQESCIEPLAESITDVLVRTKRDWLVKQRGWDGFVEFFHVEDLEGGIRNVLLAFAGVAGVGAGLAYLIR
Mcl-1 Bim block: disrupts Bim peptide binding to human Mcl-1; inhibition, % at 10 µM; 0.1% of 190,000 active; Q07820; Bead-based flow cytometry, Bim peptide-Mcl-1 binding; in the data active = inhibition above about 40%
eIF4E-4G inh: inhibitors of eIF4E and eIF4G interaction in translation initiation; P63073+Q04637; TR-FRET eIF4E-eIF4GI(517-606) binding, 2 h; inhibition, % at 21.7 µM; 0.37% of 220,000 active;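 active = inhibition above about 30%, limit read from the data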
Mcl1-Bid inh: disrupts binding of human Mcl-1 to Bid peptide | inhibition, % at 21.7 µM | 0.97% of 220,000 active | TR-FRET Mcl-1/Bid-Dy647 peptide binding, 1536-well | AID 1021;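 active = compounds that cut the binding signal by more than half at the single screening dose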;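 also: His-tagged Mcl-1 with europium anti-His antibody binding Bid BH3 peptide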
14-3-3 Bad PPI: disrupts binding of bovine 14-3-3 zeta to phospho-Bad peptide; P63103; TR-FRET 14-3-3zeta/Dy647-pBad peptide displacement, 1 h; inhibition, % at 21.7 µM; 0.71% of 220,000 active;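 active = inhibition above about 70%, limit read from the data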
Target sequence (P63103 whole entry, looked up): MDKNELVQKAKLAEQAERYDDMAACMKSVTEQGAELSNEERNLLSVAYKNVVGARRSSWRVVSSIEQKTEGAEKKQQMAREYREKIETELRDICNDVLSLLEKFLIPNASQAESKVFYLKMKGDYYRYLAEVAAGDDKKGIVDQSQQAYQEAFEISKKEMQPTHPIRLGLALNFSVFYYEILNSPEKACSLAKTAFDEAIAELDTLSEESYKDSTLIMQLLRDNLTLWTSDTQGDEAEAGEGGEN
A number is an active result; 0 = inactive; - = not tested or not shown; ! = a repeat was not active; [ ] = another dose, or the depositor's remark. An excerpt weighted towards active compounds, which were near 2.7% of everything screened.

SMILES | Pf gamet viab | Mcl1 Noxa PPI | Mcl-1 Bim block | eIF4E-4G inh | Mcl1-Bid inh | 14-3-3 Bad PPI
CC(Oc1ccc2c(=O)c(-c3ccc(Cl)cc3)c(C(F)(F)F)oc2c1)C(=O)O (configuration not stated) | 0 | 0 | - | 0 | 0 | 0
C#CCOCCOCCOCCNc1nc(N2CCN(C(=O)[C@H]([C@@H](C)CC)n3cc(CCCN=C(N)N)nn3)CC2)nc(N2CCN(C(=O)[C@H](C)n3cc(CCCN=C(N)N)nn3)CC2)n1 | - | 0 | 0 | 0 | 0 | 75.1
COc1ccc(/C=C/C(=O)c2ccc(OC)cc2OC)cc1 | - | 0 | 0 | 0 | 0 | 0
O=C1CCCC(O)=C1N=Nc1ccc(C(=O)O)cc1 | 0 | 54 | - | 0 | 0 | 0
CSCCn1c(C(C)(C)C)cc(C(=O)O)c1C | 0 | 0 | - | 0 | 0 | 0
CCC(c1nnnn1Cc1cccs1)N1CCN(C2CCCC2)CC1 (configuration not stated) | 0 | 0 | 0 | 0 | 54 | 0
COc1ccc2nc(NC(=O)c3cc(C)oc3C)sc2c1 | - | 0 | 0 | 0 | 0 | 0
CCN(CC)c1ccc(NC(=O)COC(=O)c2cccs2)cc1 | 0 | 0 | 0 | 0 | 0 | 0
CCCCNC(=S)NNC(=O)c1c(C)nc2ccccn12 | - | 0 | 0 | 0 | 0 | 0
Cc1ccc(S(=O)(=O)/N=C2/C=C(Sc3ncn[nH]3)C(=O)c3ccccc32)c(C)c1 | - | 94 | 0 | 0 | 0 | 0
O=C(c1ccccc1)c1ccc(OCCCCN2CCCCC2)cc1 | 0 | 0 | 0 | 0 | 0 | 74
O=C(NN=C1C2CC3CC1CC(Cl)(C3)C2)c1ccccn1 | 0 | 67 | 0 | 0 | 0 | 0
S=c1[nH]ccn1Cc1ccccc1 | 0 | 0 | 0 | 0 | 0 | 0
CCC(=O)Nc1ccccc1C(=O)OCC(=O)c1cccc2ccccc12 | 0 | 0 | 0 | 0 | 0 | 85.3[fluorescence artefact?]
CC(C)(C)c1cc(-c2ccco2)c(C#N)c(SCC#N)n1 | 0 | 0 | 0 | 0 | 0 | 0
COc1ccc2[nH]cc(CCNS(=O)(=O)Cc3ccccc3)c2c1 | - | 0 | 0 | 0 | 0 | 0
c1ccc(N2CCN(Cc3ccnc4ccccc34)CC2)cc1 | 0 | 0 | 0 | 0 | 0 | 71
C[c-]1[c-](C)[c-](C)[c-](C)[c-]1C.[Fe].c1cc2nccc(N3CCCC3)[c-]2c1 (configuration not stated) | 0 | 54.9! | - | 0 | 0 | 0
CCCOC(=O)C1[C@H]2C(=O)N(CCCOC)C[C@]23C=C[C@H]1O3 (some centres not stated) | - | 59 | 0 | 0 | 0 | 0
CN(/N=C\c1ccc(O)c(O)c1)c1nc(-c2ccccc2)cc(-c2ccccc2)n1 | 0 | 72 | 0 | 0 | 0 | 0
O=[N+]([O-])c1cc(S(=O)(=O)N2CCCCC2)ccc1NCCCN1CCOCC1 | 0 | 54 | 0 | 0 | 0 | 0
CC(C)(CO)NCC(O)Cn1cc(C=O)c2ccccc21 (configuration not stated) | 0 | 0 | 0 | 0 | 0 | 100.1
O=c1ccc(Oc2nc(N3CCCCC3)nc(N3CCCCC3)n2)n[nH]1 | - | 0 | 0 | 0 | 0 | 74
Cc1cc(Cl)c(S(=O)(=O)Nc2cc(S(=O)(=O)N3CCOCC3)ccc2F)cc1OCC(N)=O | 0 | 0 | 0 | 0 | 0 | 0
COc1cccc(/C=N/Nc2snc(SC)c2C#N)c1O | 0 | 72 | 0 | 0 | 0 | 0
SMILES | Pf gamet viab | Mcl1 Noxa PPI | Mcl-1 Bim block | eIF4E-4G inh | Mcl1-Bid inh | 14-3-3 Bad PPI
CCOC(=O)c1ccc2nc(C)cc(Nc3cccc(C(=O)O)c3)c2c1 | - | 0 | 0 | 0 | 0 | 0
COc1cc(N2CCCC2)c(OC)cc1/C=C(/C#N)c1ccc(F)cc1 | - | 72.1 | 0 | 0 | 0 | 0
COc1cc(/C=N/NC(=O)C(Cc2c[nH]c3ccccc23)NC(=O)OCC(C)C)cc([N+](=O)[O-])c1O (configuration not stated) | 0 | 52 | 0 | 0 | 0 | 0
CCN(CC)c1cc(C)c2cc(NC(=O)c3ccc(Br)o3)ccc2n1 | 0 | 60 | 0 | 0 | 0 | 0
CC(C)(/C=N/NC(=O)CSCc1ccc(Cl)cc1)CCC#N | 0 | 0 | 0 | 0 | 0 | 0
CNC(=O)COC(=O)c1cc(-c2ccco2)nc2ccccc12 | 0 | 76 | - | 38 | 0 | 0
O=C1C2C3C=CC(C2C(=O)N1CCCO)C1C2C(=O)N(CCCO)C(=O)C2C31 (configuration not stated) | 0 | 0 | 0 | 0 | 63 | 0
COc1ccc(CN2C(=O)Cc3c2nc(N)c2c(N)nc(N4CCCCC4)c(C#N)c32)cc1 | - | 58 | 0 | 0 | 0 | 0
Cc1cccc(NC(=O)CSc2c3c(nc4ccccc24)CCC3)n1 | 0 | 0 | 0 | 0 | 0 | 0
Cc1ccc(C2N(c3cccc(Cl)c3)C(=O)N3CCCN23)cc1 (configuration not stated) | 0 | 0 | - | 0 | 0 | 0
CCOC(=O)CC(NC(=O)C1c2ccccc2Oc2ccccc21)c1ccccc1Cl (configuration not stated) | 0 | 0 | 0 | 0 | 0 | 0
CCOC(=O)c1cccc(Nc2nc(C)cc(C)n2)c1 | 0 | 0 | 0 | 0 | 0 | 71
CCCCNC(=O)[C@H]1C[C@H]1[C@@H](O)[C@H](CO)NC(=O)[C@H](COCc1ccccc1)NC(=O)OC(C)(C)C | 0 | - | - | - | - | -
O=C(CCSCCc1ccccn1)Nc1ccc(Cc2ccncc2)cc1 | 0 | 0 | 0 | 0 | 0 | 0
O=C(Cc1ccccc1)Nc1ccc(N2CCCC2)cc1 | 0 | 82 | 0 | - | 0 | -
CNc1nn(-c2cccc(Cl)c2)nc1N | 0 | 0 | 0 | 0 | 96 | 0
CCOc1ccccc1N(CC(=O)Nc1ccccc1F)S(=O)(=O)c1ccccc1 | 0 | - | - | - | - | -
O=C(COc1ccccc1C(=O)N/N=C\c1ccc(O)c(O)c1)N/N=C/c1ccc(O)c(O)c1 | - | 100 | 0 | 0 | 0 | 0
C#CCOCCOCCOCCNc1nc(N2CCN(C(=O)[C@H](CCC(=O)O)n3cc(C(N)Cc4ccc(O)cc4)nn3)CC2)nc(N2CCN(C(=O)[C@H](Cc3cc4ccccc4[nH]3)n3cc(C(N)CC(C)C)nn3)CC2)n1 (some centres not stated) | - | 0 | 0 | 0 | 0 | 0
CC(NC(=O)Nc1ccccn1)N1C(=O)C2C3C=CC(C3)C2C1=O (configuration not stated) | - | 0 | 48 | 0 | 0 | 0
O=C(NNC(=O)c1ccncc1)c1ccncc1 | 0 | 0 | 0 | 0 | 0 | 0
CNC(=O)COc1ncnc2scc(-c3ccc(F)cc3)c12 | - | 0 | 0 | 0 | 0 | 0
COc1ccc(NC(=O)CN(C)C(C)C(=O)N2CCCCC2)cc1 (configuration not stated) | 0 | 0 | 0 | 0 | 56 | 0
CN(C)c1ccc(C(=O)/C=C/c2ccc(Br)cc2)cc1 | 0 | 0 | 82 | 0 | 0 | 0
CSc1nnc(NC(=O)c2cc3ccccc3oc2=O)s1 | - | 0 | 0 | 0 | 0 | 0
SMILES | Pf gamet viab | Mcl1 Noxa PPI | Mcl-1 Bim block | eIF4E-4G inh | Mcl1-Bid inh | 14-3-3 Bad PPI
COc1ccc(/C=C(\C#N)C(=O)OCC(=O)Nc2ccc(-c3nc4ccc(C)cc4s3)cc2)cc1 | 0 | 0 | 0 | 0 | 0 | 0
CCOC(=O)Cc1ncccc1C(=O)Nc1ccc(Oc2ccccc2)cc1 | - | 0 | 0 | 0 | 0 | 0
O=c1[nH][nH]c2cc(=O)n(-c3ccc(Cl)cc3)nc12 | - | 0 | 0 | 0 | 0 | 92
CCN(CC)S(=O)(=O)c1cccc(C(=O)N/N=C/c2ccc(O)c(O)c2O)c1 | - | 94.5 | 44.0 | 0 | 0 | 0
COc1ccc(-c2cnnc(N/N=C/c3ccc(O)cc3)n2)cc1 | 0 | 88.1 | 0 | 0 | 0 | 0
COC(=O)C1=C(C(=O)OC)[C@@H]2N(C)c3ccc(OC)cc3[C@@]23C[C@@H](C(=O)OC)N=C3N1 | 0 | 0 | - | 0 | 0 | 0
Cc1ccc(C(C)C)c(OCc2ccc(C(=O)N/N=C/c3ccc(O)cc3O)cc2)c1 | - | 86 | 0 | 0 | 52 | 0
COc1ccc(C(=O)Nc2nc3cc4c(cc3s2)OCO4)c(OC)c1 | 0 | 52 | - | 0 | 51 | 0
COc1ccc(-c2nc3ccccc3c(=O)n2CCOc2c(C)cccc2C)cc1 | 0 | 0 | 0 | 0 | 0 | 0
COc1ccc2c(=O)c3c(=O)n(CCc4ccccc4)c(C(C)C)nc3oc2c1 | 0 | 0 | - | 0 | 77.0 | 0
C#CCOCCOCCOCCNc1nc(N2CCN(C(=O)[C@H](CCCCN)n3cc([C@@H](N)CO)nn3)CC2)nc(N2CCN(C(=O)[C@H](Cc3cc4ccccc4[nH]3)n3cc([C@@H](N)CO)nn3)CC2)n1 | - | 0 | - | 0 | 0 | 0
